Screening data: PubChem BioAssay, NMMLSC
MEKK3 PB1 HTS = modulators (inhibitors or enhancers) of MEK5 binding to human MEKK3 PB1 domain; Q99759; bead-based flow cytometry, Alexa488-MEK5 binding to MEKK3; actives lie on both sides; 0 = blocked by unlabeled MEK5, 100 = vehicle; binding response (% of control), % at 10 µM; hit rate 1.4% among 290,000;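 active = binding response more than 3 SD above or below the average of its plate-row segment, actives on both sides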;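 note: Alexa488 bead fluorescence after subtracting the streptavidin-only scavenger bead signal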
MEKK2wt PB1 HTS = raises or lowers MEK5 binding to wildtype human MEKK2 PB1 domain; Q9Y2U5; bead flow cytometry, Alexa488-MEK5 binding to MEKK2 WT; actives lie on both sides; binding response (% of control), % at 10 µM; hit rate 1.1% among 290,000; AID 1531; in the data active = binding response below about 67% or above about 130%
GRK2 inh = inhibitors of human GRK2 displacing RNA aptamer | hit rate 0.59% among 330,000 | P25098 | bead flow cytometry, FAM-aptamer displacement from GRK2 | AID 488847 | inhibition of aptamer binding, % at 10 µM;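 active = inhibition of aptamer binding above 40%, roughly 3 SD of noise, on plates passing a quality check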;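 note: median bead fluorescence of bound FAM aptamer so fluorescent compounds give negative values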
Target sequence (P25098 whole entry, looked up): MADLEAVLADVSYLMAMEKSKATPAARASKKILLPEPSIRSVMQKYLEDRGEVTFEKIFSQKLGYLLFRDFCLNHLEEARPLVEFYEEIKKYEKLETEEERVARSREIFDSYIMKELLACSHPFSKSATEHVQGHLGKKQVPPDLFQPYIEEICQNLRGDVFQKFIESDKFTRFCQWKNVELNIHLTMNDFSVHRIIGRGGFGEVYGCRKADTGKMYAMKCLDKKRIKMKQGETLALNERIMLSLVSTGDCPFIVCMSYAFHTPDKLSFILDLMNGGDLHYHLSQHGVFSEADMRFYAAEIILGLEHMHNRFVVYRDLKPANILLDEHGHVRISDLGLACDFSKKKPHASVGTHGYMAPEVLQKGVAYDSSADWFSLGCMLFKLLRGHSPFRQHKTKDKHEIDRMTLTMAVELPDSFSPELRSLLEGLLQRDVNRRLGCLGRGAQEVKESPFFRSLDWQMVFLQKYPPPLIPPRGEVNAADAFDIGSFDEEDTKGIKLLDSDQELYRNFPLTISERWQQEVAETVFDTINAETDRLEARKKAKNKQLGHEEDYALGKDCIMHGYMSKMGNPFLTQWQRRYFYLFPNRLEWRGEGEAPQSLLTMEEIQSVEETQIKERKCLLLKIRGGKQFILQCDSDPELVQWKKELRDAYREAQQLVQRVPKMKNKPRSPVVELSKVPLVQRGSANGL
MEKK2 mut-MEK5 = signal of MEK5 binding to mutant human MEKK2 PB1 domain; bead flow cytometry, Alexa488-MEK5 binding to MEKK2 mutant; AID 1530; percent response, % at 10 µM; hit rate 0.35% among 290,000; in the data active = percent response above about 24%, passing the limit was not always enough
MEKK2wt confirm = raises or lowers MEK5 binding to wildtype human MEKK2, retest. shares compounds with MEKK3 PB1 HTS. binding response (% of control), % at 10 µM. hit rate 2.4% among 5,900. bead flow cytometry, Alexa488-MEK5 binding to MEKK2 WT; actives lie on both sides; in the data active = binding response below about 16% or above about 210%; inactive = in between
MEKK2mut-MEK5 = signal of MEK5 binding to mutant human MEKK2, retest. shares compounds with MEKK3 PB1 HTS. bead flow cytometry, Alexa488-MEK5 binding to MEKK2 mutant. percent response, % at 10 µM. hit rate 2% among 5,900. AID 1893; in the data active = percent response mostly above about 71%, no sharp cut-off; inactive = mostly below about 38%;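 note: higher means compound restores mutant binding toward wildtype level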
MEKK3-MEK5 inh = confirmation of inhibitors of MEK5 binding to human MEKK3. hit rate 1.8% among 5,900. shares compounds with MEKK3 PB1 HTS. binding response (% of control), % at 10 µM. bead flow cytometry, Alexa488-MEK5 binding to MEKK3; active compounds read low;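 active = binding response below 72% of control, or above a set upper limit, though filed actives all read lower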;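 note: lower values mean stronger disruption of MEK5 binding to MEKK3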
Hits are given with their value; - = inactive; . = no result shown; [ ] = remark or other dose. In the library only some 2.5% were active in any assay of this set; here they are far more common.

SMILES | MEKK3 PB1 HTS | MEKK2wt PB1 HTS | GRK2 inh | MEKK2 mut-MEK5 | MEKK2wt confirm | MEKK2mut-MEK5 | MEKK3-MEK5 inh
COc1cc(C(CCN2CCCC(C)C2)c2c(OC)cc(OC)c3c(-c4ccccc4)cc(=O)oc23)cc(OC)c1OC (stereo not drawn) | - | 138.0 | . | - | - | - | -
NC(=O)COC(=O)c1ccccc1OCc1ccccc1Cl | - | 640.0 | - | 457.0 | - | - | -
COCCNC(=O)C(OC(=O)c1ccco1)c1ccccc1OC (stereo not drawn) | 123 | - | - | - | - | - | -
O=C(CSCc1ccc(Br)cc1)N=Nc1c(O)[nH]c2ccccc12 | 146.0 | - | - | - | - | - | -
C/C(=C/C(=O)N1CCc2ccccc21)C(=O)O | 145 | - | - | - | - | - | -
CCc1cccc(C)c1N(C(=O)Cn1c(=O)[nH]c2ccccc21)C(C)COC (stereo not drawn) | - | - | - | 24 | - | - | -
CSc1nc2ccccc2n1Cc1cccc(F)c1 | - | - | - | - | . | . | .
Cc1c([N+](=O)[O-])c([N+](=O)[O-])nn1CC(=O)N1CCOCC1 | - | - | - | - | . | . | .
Cn1nc(C(F)(F)F)c(-c2ccccc2)c1NC(=O)c1nccnc1C(=O)O | - | - | - | - | . | . | .
CC1Cc2ccccc2N1C(=O)CO/N=C/c1ccccc1OC(F)F (stereo not drawn) | 10[inhibitor] | - | - | - | - | - | -
CCN(CC(=O)NCc1cccs1)C(=O)c1cccc(S(=O)(=O)N(C)C)c1 | . | . | - | . | . | . | .
Cc1cc(C)c2nc(-c3cccc(Cl)c3)c(C)c(C(=O)N3CCOCC3)c2c1 | - | - | - | - | . | . | .
CCn1c(CC(=O)Nc2ccc(Cl)c(Cl)c2)nnc1SCc1ccc(Cl)cc1 | 8.0[inhibitor] | 14[inhibitor] | - | - | - | - | -
CC1CN(S(=O)(=O)c2cccc(C(=O)NCc3ccccn3)c2)CC(C)O1 (stereo not drawn) | . | . | - | . | . | . | .
O=C1CC(N(CCc2ccccc2)C(=S)Nc2ccccc2)C(=O)N1c1ccc(Br)cc1 (stereo not drawn) | - | 149 | - | - | - | - | -
COc1ccc(S(=O)(=O)N2CCCCCC2)cc1NC(=O)Cc1ccccc1F | 75[inhibitor] | - | - | - | - | - | -
O=C1C(Cl)=C(N2CCCCC2)C(=O)C(Cl)=C1c1cnc(N2CCCCC2)s1 | 62.0[inhibitor] | 60.0[inhibitor] | . | - | - | - | -
O=C(NCc1nc2ncc(Br)cc2[nH]1)c1ccccc1 | 0.0[inhibitor] | 0.0[inhibitor] | - | - | - | - | -
COc1ccc(OC)c(NC(=O)c2cc3ccccc3cc2OC)c1 | - | - | - | 28 | - | - | -
CN(Cc1ccccc1)S(=O)(=O)c1ccc2c(c1)n(C)c(=O)c(=O)n2C | 130 | - | - | - | - | - | -
C#CCOCCOCCOCCNc1nc(N2CCN(C(=O)[C@H](CCCCN)n3cc([C@@H](N)CC(C)C)nn3)CC2)nc(N2CCN(C(=O)[C@H](Cc3ccc(O)cc3)n3cc([C@@H](N)CC(C)C)nn3)CC2)n1 | - | 151.0 | - | - | - | - | -
COc1cc2c(cc1OC)CN(C(=O)C(CCSC)NS(=O)(=O)c1ccc(C)cc1)CC2 (stereo not drawn) | - | - | - | - | . | . | .
C/C=C(/C)C(=O)Nc1cccc(C2=NOC3(C2)C[C@@H](C(N)=O)N(C(=O)CC)C3)c1 (stereo partly drawn) | - | - | - | - | . | . | .
COc1cccc(CN(C)C(=O)CCNC(=O)c2ccco2)c1 | . | . | - | . | . | . | .
CC(=O)Nc1ccccc1OCC(O)CS(=O)(=O)c1ccc(C(F)(F)F)cn1 (stereo not drawn) | - | - | - | - | . | . | .
SMILES | MEKK3 PB1 HTS | MEKK2wt PB1 HTS | GRK2 inh | MEKK2 mut-MEK5 | MEKK2wt confirm | MEKK2mut-MEK5 | MEKK3-MEK5 inh
CCC(C)c1ccccc1NC(=O)COC(=O)c1ccc(N2CCCC2)c([N+](=O)[O-])c1 (stereo not drawn) | 132 | - | - | - | - | - | -
CCCCNc1c2c3c(cccc3n(C)c1=O)C(=O)c1ccccc1-2 | - | 41.0[inhibitor] | - | - | - | - | -
C/C=C/C=N/NC(=O)CN(c1ccc(Br)cc1)S(=O)(=O)c1ccccc1 | 149 | - | - | - | - | - | -
Cc1c(CCOC(=O)CC23CC4CC(CC(C)(C4)C2)C3)sc[n+]1CC(=O)c1ccccc1 | - | 153 | - | - | - | - | -
O=C(CCCCC(=O)NCc1cccs1)NCc1cccs1 | - | - | - | - | . | . | .
CCN(Cc1ccccc1)S(=O)(=O)c1ccc(C(=O)N(CCCN(C)C)c2nc3c(F)cccc3s2)cc1 | - | 190 | - | 43 | - | - | -
Cc1cc(=O)n2c3ccccc3n(CC(O)CN3CCN(CCO)CC3)c2c1C#N (stereo not drawn) | - | - | - | - | . | . | .
O=C(NCc1ccc(/C=c2\sc3n(c2=O)CCN=3)o1)C(=O)Nc1ccccc1 | - | - | - | - | . | . | .
Cc1cccc(-c2ccc(NC(=O)C3CCN(CC4CC4)CC3)cc2)c1 | - | 159 | - | 35 | - | - | -
C#CCOCCOCCOCCNc1nc(N2CCN(C(=O)[C@H]([C@@H](C)CC)n3cc([C@@H](N)CO)nn3)CC2)nc(N2CCN(C(=O)[C@H]([C@@H](C)CC)n3cc([C@@H](N)CC(C)C)nn3)CC2)n1 | - | 139 | - | - | - | - | -
CCN1C(c2ccccc2)=C(c2ccccc2)S/C1=C/C=C1\SC(=S)N(C)C1=O | 37.0[inhibitor] | -7.0 | . | - | - | - | 51.0
CCN1C(=O)/C(=C/C=C2/Sc3ccc4ccccc4c3N2CCO)SC1=S | - | 8.0[inhibitor] | - | - | - | - | -
COc1ccccc1N1CCN(CCCn2c(=S)[nH]c3ccccc3c2=O)CC1 | - | - | - | - | . | . | .
Cc1ccc(C(=O)CSc2nnc3n2CCCCC3)s1 | . | . | - | . | . | . | .
Cc1ccc(NS(=O)(=O)c2cccc(C(=O)N/N=C/c3c(C)nn(-c4ccccc4)c3N3CCCC3)c2)c(C)c1 | - | - | - | - | . | . | .
Cc1cccc(NC(=S)N/N=C/c2ccc([N+](=O)[O-])s2)c1 | - | 50[inhibitor] | - | - | - | - | -
O=c1cc(CO)oc(CN2CCN(Cc3ccccc3)CC2)c1O | - | 135.0 | - | - | - | - | -
Cc1ccccc1C(=O)NC(=S)Nc1ccc2[nH]c(=O)[nH]c2c1 | 135 | - | - | - | - | - | -
CCC1CN(C(=O)N2CCC(C(=O)NCCc3ccccc3)CC2)c2ccccc2O1 (stereo not drawn) | - | - | - | - | . | . | .
O=C1c2ccccc2[C@@H]2C[C@H](NC34CC5CC(CC(C5)C3)C4)[C@@H](O)CCN12 | . | . | - | . | . | . | .
O=C(NCC1CCCN1S(=O)(=O)c1cccs1)c1ccccc1F (stereo not drawn) | . | . | - | . | . | . | .
CCCCN1C(=O)CC(C(=O)O)C1c1ccc(OC)cc1 (stereo not drawn) | - | - | - | - | . | . | .
O=C(C[n+]1cccc2ccccc21)c1ccccc1 | - | - | - | - | . | . | .
CCCC(=O)OC1CC(C)N(C(=O)c2ccccc2)c2ccc(C)cc21 (stereo not drawn) | 12[inhibitor] | 21[inhibitor] | - | - | - | - | -
